# Measurements published in the supplement of paper PMC6555819.
# Assays:
# Assay in all cases: PBM binding z-score (relative to random genomic background probes); higher = stronger binding; sequences stand for … in GC…GCGATTGACAGCGTAGAATGAAGG
# [1] = system: FXR:RXRa (NR concentration 270 nM, RXRa partner concentration 90 nM)
# Summary of the method: (§1)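 On custom Agilent 4×180K arrays, double-stranded probes with 34-nt variable regions carried direct-repeat seeds, single-nucleotide variants, half-site ablations or random human genomic background. Ligand-free nuclear receptor dimers were applied for 1 h, and binding was read with antibodies against each partner (one per run). Binding z-scores come from regression-normalized fluorescence, with the random background probes as reference.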
# [2] = system: LXRa:RXRa (NR concentration 270 nM, RXRa partner concentration 90 nM)
# Summary of the method: as §1
# [3] = system: LXRa homodimer (NR concentration 270 nM)
# Summary of the method: as §1
# [4] = system: LXRb:RXRa (NR concentration 270 nM, RXRa partner concentration 90 nM)
# Summary of the method: as §1
# [5] = system: PPARa:RXRa (NR concentration 270 nM, RXRa partner concentration 90 nM)
# Summary of the method: as §1
# [6] = system: PPARg:RXRa (NR concentration 180 nM, RXRa partner concentration 90 nM)
# Summary of the method: as §1
# [7] = system: PPARg:RXRa 270nM:90nM, anti-RXR (NR concentration 270 nM, RXRa partner concentration 90 nM)
# Summary of the method: as §1
# [8] = system: PPARg:RXRa 30nM:10nM, anti-RXR (NR concentration 30 nM, RXRa partner concentration 10 nM)
# Summary of the method: as §1
# [9] = system: PPARg:RXRa 90nM:30nM, anti-RXR (NR concentration 90 nM, RXRa partner concentration 30 nM)
# Summary of the method: as §1
# [10] = system: LXRb homodimer (NR concentration 270 nM)
# Summary of the method: as §1
Sequence,PBM binding z-score [1],PBM binding z-score [2],PBM binding z-score [3],PBM binding z-score [4],PBM binding z-score [5],PBM binding z-score [6],PBM binding z-score [7],PBM binding z-score [8],PBM binding z-score [9],PBM binding z-score [10]
CCGAGTAGGTTACGAAGGGGCATTCAGTGCGAAT,0.672,6.11,-0.15,4.02,1.83,1.04,1.55,-0.292,0.939,
CTATGTAGGTTAAGAGGGTCATTCAGTTTGAAAG,2.95,3.05,1.07,2.93,4.89,5.88,5.47,2.95,4.99,
CTATGTAGGTTAAGGCGGTCATTCAGTTTGAAAG,1.17,2.21,1.95,1.37,3.24,4.29,4.25,1.38,3.3,
CTATGTCGGTTAAGGGGGTCATTCAGTTTGAAAG,4.86,5.24,4.38,6.42,5.65,5.4,6.26,3.98,5.7,
TCGAGTAGGTTGCGGGGGCATTCAGGGATGAAGA,2.84,2.17,0.68,4.34,2.7,0.862,2.72,2.32,2.95,
TCGAGTAGCTTACGGGGGCATTCAGGGATGAAGA,1.64,1.5,0.141,3.47,2.12,,2.1,2.18,2.37,
CTACGTAGGTTAAGGGGGTCATTCAGTTTGAAAG,5.02,5.26,2.48,6.14,5.67,4.41,5.7,2.76,4.84,
TCGAGGAGGTTACGGGGGCATTCAGGGATGAAGA,5,3.99,0.868,5.71,5.33,6.77,5.92,4.08,5.24,
TCGAGTAGGTTACGGGGGCATTCACGGATGAAGA,2.41,2.89,0.361,4.92,4.38,5.82,6.16,3.37,5.06,
CTATGTAGGTTTAGGGGGTCATTCAGTTTGAAAG,4.33,4.71,4.34,5.97,5.41,4.01,5.15,2.66,4.77,
TCGAGTAGGTTACGGGGGCAGTCAGGGATGAAGA,2.28,2.27,0.393,4.55,3.63,4.99,5.02,2.93,4.41,
CCGAGTAGGTTACGAGGGGGCATTCACTGCGAAT,2.07,7.18,1.26,6.21,3.49,2.33,3.18,1.02,2.85,
CTATGTAGTTTAAGGGGGTCATTCAGTTTGAAAG,4.48,4.76,3.99,6.25,5.3,4.03,5.19,2.68,4.56,
CCGAGTAGGTTACGAGGGGACATTCAGTGCGAAT,1.08,5.68,0.00926,3.05,1.68,2.07,2.15,0.304,1.13,
CTATGTAGGTTAAGGGGGTCAGTCAGTTTGAAAG,3.26,3.55,1.38,5.26,5.54,8.01,7.42,5.06,7.09,
CTATGTAGGTTAAGGAGGTCATTCAGTTTGAAAG,3.87,4.84,4.54,3.92,5.23,6.14,5.71,3.14,5.11,
CCGAGTCGGTTACGAGGGGGCATTCAGTGCGAAT,0.716,4.66,1.26,4.05,1.74,-0.00257,0.709,-0.212,0.329,
CTATGTAGGTTAAGGGGGTCATTCACTTTGAAAG,5.19,5.06,2.92,6.16,5.91,8.46,8.03,5.89,8.28,
CCGAGTAGGTTACGACGGGGCATTCAGTGCGAAT,-0.0135,5.81,-0.31,3.38,1.36,0.995,1.17,-0.329,0.19,
CTATGTAGGTTAAGGGGCTCATTCAGTTTGAAAG,0.164,0.226,-0.199,1.35,4.02,6.99,6.59,4.66,6.73,
TCGAGTAGGTTACCGGGGCATTCAGGGATGAAGA,0.549,0.561,-0.39,0.585,2.27,2.79,2.86,1.46,2,
CTATGTAGGTTAAGGGGGACATTCAGTTTGAAAG,1.22,1.63,0.816,3.58,5.12,8.82,8.59,7.64,9.61,
TCGAGTAGGTTCCGGGGGCATTCAGGGATGAAGA,2.36,1.8,0.316,4.06,2.5,0.485,2.22,1.38,2.24,
TCTAGCTGGTCACGGAGGTCACACACGACGGGTA,3.41,3.79,2.37,,3.88,3.35,3.83,2.33,3.14,0.0556
GCTTACGGGTCAAAGGTTAAAGCATGAATAGAAT,7.68,6.08,0.955,,7.2,11.8,9.59,9.12,10.3,0.412
TCTAGTTGGTCACGGGGGTCACACACGACGGGTA,5.12,4.95,2.06,,5.15,5.57,6.09,4.82,5.65,9.37
